Laboratory results reported in PubChem BioAssay AID624331 (National Center for Advancing Translational Sciences (NCATS), 2012).
Results filed as inconclusive are left out. Activity calls are given as the source filed them. Calls come from the whole dose curve; as a rule, active = well fitted activation curve with a large enough effect; inconclusive = small, poorly fitted or top-dose-only effect; inactive = no such curve, though single readings can be large or run the other way.

assay: qHTS assay for re-activators of p53 using a Luc reporter: Hit Validation with no p53 Expressed; details: p53-null cells, luciferase reporter counter-screen; series mostly up to 46.1 µM; activity change, positive = activation: at the top concentration; for activity change, positive = activation: 0% is about no effect
How it was run: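 Counter-screen of primary hits in a cell line not transfected with p53, in Opti-MEM with 10% FBS; compounds at several concentrations (10 mM stock, 1:5; top 46.1 µM in well), 24 h at 37 deg C, 5% CO2. Luminescence read after 10 min with Amplite reagent.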
Potency is the fitted concentration of half-maximal effect.

SMILES | activity change, positive = activation | Potency
CN1CCN(C(=O)c2cc3ccccc3cc2O)CC1 | -18% (inactive) | –
O=C(NCCC1=CCCCC1)c1ccc([N+](=O)[O-])cc1 | 64.3% (inactive) | –
Cc1cc(C(=O)N2CCN(c3ccccc3Cl)CC2)c(C)o1 | 12.6% (inactive) | –
CC(=O)c1cccc(NS(=O)(=O)N(C)C)c1 | 0.341% (inactive) | –
Cc1ccccc1CSc1ncc(C#N)c(N)n1 | 8.99% (inactive) | –
CCSc1nnc(SCC(=O)NC2CCCCC2)s1 | -56% (inactive) | –
Cc1ccc(C(=O)N2CC(=O)Nc3ccc(F)cc3C2c2ccc(F)cc2)cc1[N+](=O)[O-] (stereo not given) | -57% (inactive) | –
Cc1ccc(C2=CC(c3ccc(N(C)C)cc3)n3nnnc3N2)cc1 (stereo not given) | 39.1% (inactive) | –
Cc1cc(NC(=O)c2cccc(COc3ccc(Br)cc3)c2)no1 | -10.5% (inactive) | –
CN1CC(C(=O)Nc2ccc(F)c(Cl)c2)CC1=O (stereo not given) | 8.28% (inactive) | –
Cn1ncc(Cl)c(Oc2ccc(C(C)(C)C)cc2)c1=O | 9.17% (inactive) | –
O=C(Nc1ccc(F)cc1F)c1cc2nc3c(c(C(F)(F)F)n2n1)CCCC3 | – | 5.8 µM (active)
O=C(CSc1nnnn1C1CCCCC1)NCCc1ccccc1 | -22.1% (inactive) | –
Cc1cc(C(c2nnnn2Cc2ccccc2)N2CCOCC2)c(C)n1-c1ccc2c(c1)OCO2 (stereo not given) | 35.8% (inactive) | –
Cc1ccc(-c2nnc(Oc3cccc(C)c3)c3ccccc23)cc1 | 37.7% (inactive) | –
Cc1ccc(-n2c(C)cc(C(=O)CSc3nnc4ccccn34)c2C)cc1 | – | 0.731 µM (active)
O=C(c1ccc(N2CCN(S(=O)(=O)c3ccccc3)CC2)c([N+](=O)[O-])c1)N1CCOCC1 | -29.5% (inactive) | –
O=C(Nn1c(SCc2ccc([N+](=O)[O-])cc2)nc2ccccc2c1=O)c1ccc(F)cc1 | 24.3% (inactive) | –
CCOC(=O)c1cccc(C2=CC(=O)C[C@H](c3ccc(OC)cc3)C2)c1 | 43.4% (inactive) | –
CCOC(=O)CC(=O)Nc1ccc(C(=O)OCC)cc1 | -41.9% (inactive) | –

SMILES | activity change, positive = activation | Potency
Cc1ccc2nc(-c3ccc(NC(=O)CCN4C(=O)c5ccccc5C4=O)cc3)sc2c1 | 90.2% (inactive) | –
N#Cc1cnc(Oc2ccc(Cl)cc2)nc1N | 31% (inactive) | –
CNc1ccc(/C=C/C(=O)c2ccc(C)cc2)cc1[N+](=O)[O-] | 4.5% (inactive) | –
Cc1ccsc1/C=C(\C#N)C(=O)Nc1c(C)n(C)n(-c2ccccc2)c1=O | -39.4% (inactive) | –
Cc1ccc(C)c(Oc2cc(NC(=O)CCCn3nc(C)c([N+](=O)[O-])c3C)cc([N+](=O)[O-])c2)c1 | -48.2% (inactive) | –
O=C1CCCC(O)=C1N=Nc1c(Cl)cc(Cl)cc1Cl | -8.49% (inactive) | –
O=C(CC(=O)c1ccccc1O)c1cccc(F)c1 | -34% (inactive) | –
CC(=O)c1cc2c(C)c(C(=O)c3ccccc3)oc2cc1O | 53.9% (inactive) | –
COc1ccc(NC(=O)/C(=C\c2ccc3c(c2)OCO3)NC(C)=O)cc1 | -40.1% (inactive) | –
O=C(Nc1ccc(Br)cn1)c1cccc(-c2cc3ccccc3oc2=O)c1 | -13.3% (inactive) | –
COc1ccc(C(c2nnnn2CCc2ccccc2)N2CCN(C3CCCC3)CC2)cc1 (stereo not given) | 66% (inactive) | –
N#CC(Cc1ccccc1)(Cc1ccccc1)C(=O)NN | – | 29.1 µM (active)
CC(=O)Nc1cccc(C(=O)N/N=C/c2ccccc2F)c1 | 92.9% (inactive) | –
COc1cc(C(=S)N2CCOCC2)ccc1OC(=O)c1ccccc1C | 29.9% (inactive) | –
Clc1cccc(N/N=C(\Cc2nc3ccccc3[nH]2)c2ccccc2)c1 | -3.28% (inactive) | –
O=C(CSc1nc2ccccc2c(=O)[nH]1)c1ccc(O)c(O)c1 | -15.6% (inactive) | –
CC(C)[C@H](NC(=O)c1ccc(Cl)cc1Cl)C(=O)NNc1cccc(C(=O)O)c1 | 73.4% (inactive) | –
CCOc1ccc(N/C=C/C(=O)c2ccccc2)c([N+](=O)[O-])c1 | -51.8% (inactive) | –
C=CCn1c(SC(F)F)nc2scc(-c3ccco3)c2c1=O | 87.2% (inactive) | –
CCN(CC)c1ccc(CNc2ccc(Br)cn2)cc1 | 84.8% (inactive) | –
